# From the supplement of paper PMC10849652
# The full data set covers some 8,800 targets. This sample favours those with a hit. About 0.5% of all pairs of compound and target were hits. Unmarked numbers belong to inactive results.
# Tests used:
# Assay in all cases: log2 fold change, soluble protein after heating vs DMSO (PISA); higher = thermal stabilisation; K562 lysate, 10 uM; active = over 0.2 and 3.5 SD of the protein, either way, in both replicates (recomputed)
# vemurafenib = compound: CCCS(=O)(=O)Nc1ccc(F)c(C(=O)c2c[nH]c3ncc(-c4ccc(Cl)cc4)cc23)c1F [vemurafenib]
# In short: (§1)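 Dounce homogenisation of K562 pellets in PBS pH 7.4 with 1 mM MgCl2 produced a crude extract, used at 1 mg/mL protein. Exposure to 10 μM compound lasted 30 min, and aliquots were then heated for 3 min across 48°C-58°C, pooled and brought to 0.5% NP-40 at 4°C. The supernatant after 21,000xg for 90 min was quantified by TMTpro 16plex LC-MS/MS with channel sums equalised. Duplicate values are given as log-two fold change in thermal stability relative to solvent controls.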
# [1] = compound: CCCS(=O)(=O)Nc1ccc(F)c(C(=O)c2c[nH]c3ncc(Cl)cc23)c1F
# In short: as §1
# barasertib = compound: CCN(CCCOc1ccc2c(Nc3cc(CC(=O)Nc4cccc(F)c4)[nH]n3)ncnc2c1)CCOP(=O)(O)O [barasertib]
# In short: as §1
# [2] = compound: CC[C@@H]1C(=O)N(C)c2cnc(Nc3ccc(C(=O)NC4CCN(C)CC4)cc3OC)nc2N1C1CCCC1
# In short: as §1
# volasertib = compound: CC[C@@H]1C(=O)N(C)c2cnc(Nc3ccc(C(=O)N[C@H]4CC[C@H](N5CCN(CC6CC6)CC5)CC4)cc3OC)nc2N1C(C)C [volasertib]
# In short: as §1
# [3] = compound: CCn1c(C(=O)N(C2CC2)C2CC2)cc2c3c(ncn3C)c(Nc3cc(C)n(C)n3)nc21
# In short: as §1
# [4] = compound: CCn1cc(-c2ccnc3[nH]c(-c4cccc(CN(C)C)c4)cc23)c(-c2ccc(NC(=O)N(C)C)cc2)n1
# In short: as §1
# [5] = compound: CN1CCC(CNc2ccc3ncc(-c4cccc(OC(F)(F)F)c4)n3n2)CC1
# In short: as §1
# saracatinib = compound: CN1CCN(CCOc2cc(OC3CCOCC3)c3c(Nc4c(Cl)ccc5c4OCO5)ncnc3c2)CC1 [saracatinib]
# In short: as §1
# sotrastaurin = compound: CN1CCN(c2nc(C3=C(c4c[nH]c5ccccc45)C(=O)NC3=O)c3ccccc3n2)CC1 [sotrastaurin]
# In short: as §1
# UniProt Q9NWS6, sequence (Q9NWS6 whole entry, looked up): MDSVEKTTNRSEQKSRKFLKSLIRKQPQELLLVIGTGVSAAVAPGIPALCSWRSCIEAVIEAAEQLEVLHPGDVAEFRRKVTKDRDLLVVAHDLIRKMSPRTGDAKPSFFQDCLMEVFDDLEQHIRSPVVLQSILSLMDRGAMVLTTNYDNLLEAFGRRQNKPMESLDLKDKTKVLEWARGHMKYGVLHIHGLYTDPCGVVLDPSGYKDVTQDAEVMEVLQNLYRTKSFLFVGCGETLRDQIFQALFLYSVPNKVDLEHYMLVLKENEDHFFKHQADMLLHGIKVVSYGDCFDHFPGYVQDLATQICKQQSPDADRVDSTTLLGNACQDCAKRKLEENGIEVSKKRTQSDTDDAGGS
# UniProt P0DPD7, sequence (P0DPD7 whole entry, looked up): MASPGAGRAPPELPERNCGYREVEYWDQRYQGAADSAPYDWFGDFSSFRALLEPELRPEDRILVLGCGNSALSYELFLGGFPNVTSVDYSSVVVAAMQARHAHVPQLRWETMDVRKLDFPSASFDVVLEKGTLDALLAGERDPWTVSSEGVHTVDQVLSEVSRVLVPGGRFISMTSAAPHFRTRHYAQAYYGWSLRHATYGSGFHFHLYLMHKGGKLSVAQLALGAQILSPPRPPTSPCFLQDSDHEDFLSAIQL
# UniProt P22102, sequence (P22102 whole entry, looked up): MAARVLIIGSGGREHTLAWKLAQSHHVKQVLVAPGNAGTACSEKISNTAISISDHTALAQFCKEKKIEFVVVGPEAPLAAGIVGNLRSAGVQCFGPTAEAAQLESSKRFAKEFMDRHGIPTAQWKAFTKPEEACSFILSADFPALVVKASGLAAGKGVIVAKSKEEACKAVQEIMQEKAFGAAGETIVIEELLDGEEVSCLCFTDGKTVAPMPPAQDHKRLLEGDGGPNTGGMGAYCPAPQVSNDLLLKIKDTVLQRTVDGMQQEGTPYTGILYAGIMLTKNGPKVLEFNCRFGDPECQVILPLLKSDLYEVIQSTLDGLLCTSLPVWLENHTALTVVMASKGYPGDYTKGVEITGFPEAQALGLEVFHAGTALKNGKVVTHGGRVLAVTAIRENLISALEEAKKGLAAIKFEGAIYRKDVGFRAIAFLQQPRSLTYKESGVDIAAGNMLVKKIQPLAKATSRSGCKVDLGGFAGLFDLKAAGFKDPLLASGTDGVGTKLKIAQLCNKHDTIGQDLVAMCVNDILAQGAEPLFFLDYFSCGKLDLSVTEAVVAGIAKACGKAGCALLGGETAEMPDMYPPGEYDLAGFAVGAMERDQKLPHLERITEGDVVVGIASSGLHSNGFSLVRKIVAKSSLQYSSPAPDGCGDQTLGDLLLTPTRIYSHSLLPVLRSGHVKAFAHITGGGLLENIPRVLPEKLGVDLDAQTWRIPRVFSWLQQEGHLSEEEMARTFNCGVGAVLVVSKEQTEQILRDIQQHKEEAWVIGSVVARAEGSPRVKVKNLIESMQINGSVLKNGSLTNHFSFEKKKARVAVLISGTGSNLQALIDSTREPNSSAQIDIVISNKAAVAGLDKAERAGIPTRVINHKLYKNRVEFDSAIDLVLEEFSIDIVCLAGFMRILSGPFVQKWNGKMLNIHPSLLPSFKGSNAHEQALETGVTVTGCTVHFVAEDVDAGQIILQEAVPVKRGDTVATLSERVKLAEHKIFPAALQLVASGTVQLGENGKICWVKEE
# UniProt O94905, sequence (O94905 whole entry, looked up): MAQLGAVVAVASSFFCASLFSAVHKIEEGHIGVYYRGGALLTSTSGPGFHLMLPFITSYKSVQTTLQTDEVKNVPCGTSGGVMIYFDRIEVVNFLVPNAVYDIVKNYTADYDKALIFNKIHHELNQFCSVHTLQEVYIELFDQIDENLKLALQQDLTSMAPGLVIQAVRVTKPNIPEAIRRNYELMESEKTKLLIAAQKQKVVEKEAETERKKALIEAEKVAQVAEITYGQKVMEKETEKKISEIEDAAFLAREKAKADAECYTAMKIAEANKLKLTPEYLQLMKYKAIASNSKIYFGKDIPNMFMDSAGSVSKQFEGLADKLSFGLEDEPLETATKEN
# UniProt P57772, sequence (P57772 whole entry, looked up): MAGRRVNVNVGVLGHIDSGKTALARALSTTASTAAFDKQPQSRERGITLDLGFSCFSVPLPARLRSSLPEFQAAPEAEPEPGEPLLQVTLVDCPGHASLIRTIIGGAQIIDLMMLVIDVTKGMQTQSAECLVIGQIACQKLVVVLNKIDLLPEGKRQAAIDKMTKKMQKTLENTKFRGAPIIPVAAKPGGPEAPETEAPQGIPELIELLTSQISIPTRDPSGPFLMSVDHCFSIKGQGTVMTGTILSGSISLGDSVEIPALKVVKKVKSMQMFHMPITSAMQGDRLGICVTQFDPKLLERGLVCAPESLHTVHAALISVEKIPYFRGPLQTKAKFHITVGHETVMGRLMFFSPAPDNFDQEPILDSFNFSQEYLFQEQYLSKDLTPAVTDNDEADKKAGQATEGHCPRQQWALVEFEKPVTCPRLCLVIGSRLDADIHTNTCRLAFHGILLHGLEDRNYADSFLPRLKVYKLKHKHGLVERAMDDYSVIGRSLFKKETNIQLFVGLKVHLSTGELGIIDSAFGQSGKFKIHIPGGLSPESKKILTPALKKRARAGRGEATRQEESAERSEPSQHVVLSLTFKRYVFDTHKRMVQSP
# UniProt Q9Y285, sequence (Q9Y285 whole entry, looked up): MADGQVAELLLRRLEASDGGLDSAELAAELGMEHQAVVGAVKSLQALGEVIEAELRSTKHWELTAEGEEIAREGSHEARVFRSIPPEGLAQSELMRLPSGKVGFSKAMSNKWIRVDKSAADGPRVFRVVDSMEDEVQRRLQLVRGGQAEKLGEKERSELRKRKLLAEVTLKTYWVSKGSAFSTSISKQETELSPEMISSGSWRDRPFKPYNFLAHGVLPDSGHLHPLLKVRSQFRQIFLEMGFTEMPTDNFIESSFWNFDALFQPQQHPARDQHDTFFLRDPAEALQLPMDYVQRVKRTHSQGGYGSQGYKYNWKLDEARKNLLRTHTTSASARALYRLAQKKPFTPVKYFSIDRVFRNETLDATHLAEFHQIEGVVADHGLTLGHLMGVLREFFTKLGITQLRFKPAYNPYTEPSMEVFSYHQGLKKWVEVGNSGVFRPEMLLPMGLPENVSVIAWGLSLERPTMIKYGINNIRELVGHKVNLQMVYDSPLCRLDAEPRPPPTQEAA
# UniProt O15117, sequence (O15117 whole entry, looked up): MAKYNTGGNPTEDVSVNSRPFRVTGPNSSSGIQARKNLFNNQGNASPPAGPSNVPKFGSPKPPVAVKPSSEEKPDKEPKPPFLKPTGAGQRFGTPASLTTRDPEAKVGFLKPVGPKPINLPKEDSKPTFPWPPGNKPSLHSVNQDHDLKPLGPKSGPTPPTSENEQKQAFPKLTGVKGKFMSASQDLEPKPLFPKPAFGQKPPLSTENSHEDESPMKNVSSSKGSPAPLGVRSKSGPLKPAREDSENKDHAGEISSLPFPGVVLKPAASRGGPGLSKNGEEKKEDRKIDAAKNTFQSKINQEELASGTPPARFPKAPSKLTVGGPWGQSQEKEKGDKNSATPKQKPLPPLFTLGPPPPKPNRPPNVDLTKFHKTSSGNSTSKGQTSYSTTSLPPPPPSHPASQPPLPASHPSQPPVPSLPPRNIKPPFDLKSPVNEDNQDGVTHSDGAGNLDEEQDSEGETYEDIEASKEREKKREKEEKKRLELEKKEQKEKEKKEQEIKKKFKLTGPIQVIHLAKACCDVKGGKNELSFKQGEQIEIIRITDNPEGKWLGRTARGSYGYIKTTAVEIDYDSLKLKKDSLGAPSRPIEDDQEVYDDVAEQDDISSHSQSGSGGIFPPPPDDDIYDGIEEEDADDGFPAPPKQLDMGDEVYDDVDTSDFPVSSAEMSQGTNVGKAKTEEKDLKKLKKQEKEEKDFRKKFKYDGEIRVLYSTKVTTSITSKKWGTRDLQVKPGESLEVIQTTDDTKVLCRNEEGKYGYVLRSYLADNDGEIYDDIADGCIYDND
# UniProt Q9UBQ6, sequence (Q9UBQ6 whole entry, looked up): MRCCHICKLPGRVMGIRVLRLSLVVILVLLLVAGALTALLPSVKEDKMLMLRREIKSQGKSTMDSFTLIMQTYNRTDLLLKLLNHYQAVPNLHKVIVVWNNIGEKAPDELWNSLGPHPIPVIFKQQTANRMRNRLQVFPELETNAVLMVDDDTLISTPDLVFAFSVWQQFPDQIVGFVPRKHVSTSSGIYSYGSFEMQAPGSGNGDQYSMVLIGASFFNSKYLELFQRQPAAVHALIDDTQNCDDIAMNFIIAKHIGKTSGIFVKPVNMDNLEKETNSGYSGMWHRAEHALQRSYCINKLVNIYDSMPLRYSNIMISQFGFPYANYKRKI
# UniProt P60981, sequence (P60981 whole entry, looked up): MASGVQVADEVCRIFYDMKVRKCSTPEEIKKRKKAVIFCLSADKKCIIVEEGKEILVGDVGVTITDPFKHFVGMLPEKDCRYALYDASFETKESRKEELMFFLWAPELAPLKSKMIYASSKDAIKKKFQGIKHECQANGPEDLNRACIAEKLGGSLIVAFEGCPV
# UniProt Q9UPW0, sequence (Q9UPW0 whole entry, looked up): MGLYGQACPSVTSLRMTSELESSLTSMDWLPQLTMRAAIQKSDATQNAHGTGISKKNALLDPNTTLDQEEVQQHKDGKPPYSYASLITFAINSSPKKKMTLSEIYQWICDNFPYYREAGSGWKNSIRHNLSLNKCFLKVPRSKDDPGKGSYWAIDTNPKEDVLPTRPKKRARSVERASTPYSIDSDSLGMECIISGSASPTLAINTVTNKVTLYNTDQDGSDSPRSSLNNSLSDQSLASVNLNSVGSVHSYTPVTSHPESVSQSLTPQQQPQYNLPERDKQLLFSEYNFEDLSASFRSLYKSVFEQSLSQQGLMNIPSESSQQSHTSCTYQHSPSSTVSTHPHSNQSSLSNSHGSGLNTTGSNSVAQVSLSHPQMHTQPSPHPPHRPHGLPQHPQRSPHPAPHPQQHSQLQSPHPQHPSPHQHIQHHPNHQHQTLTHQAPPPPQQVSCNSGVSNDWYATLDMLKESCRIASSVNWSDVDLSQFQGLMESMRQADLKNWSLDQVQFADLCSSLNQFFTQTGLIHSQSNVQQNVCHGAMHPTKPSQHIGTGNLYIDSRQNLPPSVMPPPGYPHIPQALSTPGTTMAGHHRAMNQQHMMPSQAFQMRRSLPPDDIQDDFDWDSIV
Target,log2 fold change (vemurafenib),log2 fold change [1],log2 fold change (barasertib),log2 fold change [2],log2 fold change (volasertib),log2 fold change [3],log2 fold change [4],log2 fold change [5],log2 fold change (saracatinib),log2 fold change (sotrastaurin)
EXTL2 (UniProt Q9UBQ6),-0.052,0.066,0.057,-0.13,0.019,0.03,-0.198,0.078,-0.017,-0.026
FYB1 isoform 3 (UniProt O15117),-0.056,-0.011,-0.003,0.043,-0.026,-0.018,0.072,-0.101,0.007,0.008
FARSA (UniProt Q9Y285),-0.002,-0.01,-0.012,0.091,-0.035,-0.068,-0.018,0.054,0.03,0.583 (active)
FUBP3 (UniProt Q96I24),-0.007,0.019,0.048,0.046,-0.032,0.042,0.028,-0.012,0.03,-0.077
EEFSEC (UniProt P57772),0.031,0.024,0.031,-0.067,-0.035,-0.012,-0.073,0.009,-0.015,-0.016
EP400 isoform 5 (UniProt Q96L91),-0.021,-0.007,-0.015,0.044,-0.042,-0.023,-0.007,0.011,0.01,-0.012
EP300 (UniProt Q09472),-0.018,-0.01,0.007,-0.006,-0.042,-0.009,-0.151,0.058,0.027,-0.022
EEF1A1P5 (UniProt Q5VTE0),0.022,0.002,-0.017,0.004,-0.022,-0.031,-0.105,0.073,-0.021,0.025
FAM118A (UniProt Q9NWS6),-0.013,0.011,0.018,-0.017,-0.009,-0.031,-0.135,0.077,0.063,0.025
"ENO1, A0A2R8YEM5",-0.03,-0.017,-0.056,0.008,0.004,-0.04,-0.44 (active),0.325 (active),0.031,-0.011
FLAD1 (UniProt Q8NFF5),-0.051,0.022,-0.063,0.055,-0.028,0.01,-0.002,-0.035,-0.001,0.075
GART (UniProt P22102),0.007,0.001,0.028,-0.066,-0.054,0.038,0.124,-0.013,0.011,-0.023
ERI1 (UniProt Q8IV48),0.01,0.01,0.008,-0.018,-0.023,-0.008,0.065,-0.112,-0.006,0.034
FMNL1 isoform 3 (UniProt O95466),0.022,-0.008,-0.002,0.028,-0.088,-0.035,0.026,-0.032,0.007,-0.006
DSTN (UniProt P60981),-0.006,-0.002,-0.005,-0.015,-0.013,0.015,0.025,0.035,-0.005,-0.011
EXOC5 (UniProt O00471),0.033,0.03,0.044,-0.036,-0.081,0.02,0.068,-0.115,0.044,0.022
FHOD1 (UniProt Q9Y613),-0.018,0.018,0.042,-0.05,-0.034,0.048,0.013,-0.017,0.015,0.036
EIF1 (UniProt P41567),0.013,-0.014,-0.053,0.053,0.023,-0.05,0.009,0.084,-0.02,-0.042
ECI2 (UniProt O75521),0.071,0.013,0.007,0.059,-0.013,0.004,-0.021,-0.017,-0.003,-0.045
ERLIN2 (UniProt O94905),-0.003,0.012,0.021,0.05,-0.029,0.012,0.384 (active),-0.135,0.008,-0.008
GIGYF2 (UniProt Q6Y7W6),-0.001,-0.017,0.049,0.093,-0.05,-0.001,0.028,-0.055,0.009,-0.001
FTL (UniProt P02792),-0.063,0.047,-0.005,0.03,0.06,-0.327,-0.041,0.092,0.058,0.036
FOXJ3 (UniProt Q9UPW0),0.111,0.124,0.038,0.054,-0.096,0.02,0.032,-0.08,0.023,0.018
GGA2 (UniProt Q9UJY4),-0.003,0.011,0.073,-0.005,-0.048,0.032,-0.02,-0.088,0.025,0.041
FXR2 (UniProt P51116),0,0.041,-0.003,-0.021,-0.028,0.028,0.007,-0.076,0.034,-0.009
EGLN1 (UniProt Q9GZT9),-0.052,-0.041,-0.025,-0.078,-0.076,0.007,0.019,-0.001,0.029,0.034
EIF2AK1 (UniProt Q9BQI3),-0.004,-0.05,0.019,-0.016,-0.287 (active),-0.002,-0.001,-0.037,-0.019,0
FLT4 (UniProt P35916),-0.069,-0.046,-0.036,-0.031,-0.042,0.135,0.018,0.08,-0.036,–
EEF1AKMT4 (UniProt P0DPD7),0.135,0.008,0.126,-0.025,-0.072,-0.035,-0.129,0.052,-0.033,-0.004
FADS3 (UniProt Q9Y5Q0),0.066,0.149,0,0.119,-0.103,0.023,-0.957 (active),0.343,0.152,-0.057
